Experimental data from PubChem BioAssay (NCATS).
Results filed as inconclusive are left out. The source made the active and inactive calls. The call rests on the fitted dose curve; in most records, active means well fitted inhibition curve with a large enough effect; inconclusive means small, poorly fitted or top-dose-only effect; inactive means flat fitted curve, though single readings scatter. *1 amine or outer side, *2 acyl side, *3 side chain or, on linkers, in order; H or OH if unused. Where a SMILES comes first, the peptide text is derived from it. [ ]: non-standard residue; d: D form. X13 = O=C(C(CC(O)CO)O[*:1])[*:2]; NMeV = CN[CH](C(=O)O)C(C)C; NMeA = CN[CH](C)C(=O)O; βAla = NCCC(=O)O

Each molecule was assayed on NIH3T3 (assay: qHTS assay to identify novel small-molecules to repurpose for Merkel cell carcinoma treatment (AID 1296009; further: nearly all actives have a fitted effect of over 60% in size)). Conditions: MCC and control cell lines, CellTiter-Glo viability, 72 h; at 44.8 µM (top of the series) unless noted.
Procedure, shortened: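 Cell viability measured by CellTiter-Glo following 72 hr compound treatment at 37 degree celsius, with NPC and MIPE libraries tested in 8- and 11-point concentration series.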
In the case of `CCCC/C=C\CCCCCc1cc(=O)c2ccccc2n1C`, the outcome is reported as “inactive”. With `Cn1cc(Nc2cnccc2C(=O)O)c2cccnc21` the outcome was “inactive”. With `C[C@H]1[C@H](C)C[C@@H](C(=O)O)C2CC[C@]3(C)C(=CC[C@@H]4[C@@]5(C)CC[C@H](O)C(C)(C)[C@@H]5CC[C@]43C)[C@@H]21` (some centres not stated) the outcome was “inactive”. `C=CC(C)(O)CC/C=C(\C)C(=O)O[C@@H]1[C@@H](O)[C@H](OC(C)(C=C)CC/C=C(\C)C(=O)O)O[C@H](CO)[C@H]1OC(=O)/C(C)=C/CCC(C)(O)C=C` (some centres not stated) was tested, and the outcome was “inactive [at 17.4 µM]”. For `CC1(C)CC[C@]2(C(=O)O[C@@H]3O[C@H](CO)[C@@H](O)[C@H](O)[C@H]3O)CC[C@]3(C)C(=CCC4[C@@]5(C)CC[C@H](O[C@@H]6O[C@H](C(=O)O)[C@@H](O)[C@H](O)[C@H]6OC6OC(CO)C(O)C(O)C6O)C(C)(C)C5CC[C@]43C)[C@@H]2C1` (some centres not stated), the outcome was “inactive [at 9.27 µM]”. For `COc1cccc(C)c1C(=O)O[C@@H]1C[C@H](O[C@H]2[C@H](O)C[C@H](O[C@@H]3CCC[C@H]4[C@H]3C=C[C@@H]3CCCC/C=C/[C@H]5C=C(C(=O)O)[C@@H](C)C[C@@]56OC(=O)C(=C6O)OC(=O)[C@@]34C)O[C@@H]2C)O[C@H](C)[C@H]1O`, the outcome was “inactive [at 9.27 µM]”. In the case of `CC(C)CC(=O)OC[C@@]1(O)C[C@@]23CC[C@H]4[C@@](C)(CCC[C@@]4(C)C(=O)O)[C@@H]2CC[C@@H]1C3`, the outcome is reported as “inactive [at 17.4 µM]”. In the case of `C=C[C@H]1[C@H](O[C@@H]2O[C@H](CO)[C@@H](O)[C@H](O)[C@H]2O)OC=C(C(=O)OC)[C@H]1CC=O`, the outcome is reported as “inactive”. In the case of `C=C1C(=O)OC2CC(COC(=O)C(C)C)=C(C(C)CCCOC(C)=O)[C@@H](OC(C)=O)C12` (some centres not stated), the outcome is reported as “inactive [at 17.4 µM]”. For `CC1=C2C(=O)C=C(CO[C@@H]3O[C@H](CO)[C@@H](O)[C@H](O)[C@H]3O)[C@@H]2[C@H]2OC(=O)[C@H](C)[C@@H]2[C@@H](O)C1`, the outcome was “inactive [at 17.4 µM]”. `C=C1C(=O)O[C@@H]2CC(C)=C([C@@H](C)CCCOC(C)=O)[C@@H](O)[C@H]12` was tested, and the outcome was “inactive”. `CC1=COC(OC2OC(CO)C(O)C(O)C2O)C2C(CO)CC(OC(=O)/C=C/c3ccc(O)cc3)C12` (configuration not stated) was tested, and the outcome was “inactive [at 17.4 µM]”. For `COc1cccc(OC)c1-c1ccc(C[C@H](NC(=O)c2c(Cl)cccc2Cl)C(=O)O)cc1`, the outcome was “inactive”. In the case of `C/C=C/C(=O)OC1/C=C/C(O)C(OC(C)=O)CCC(=O)OC1C` (configuration not stated), the outcome is reported as “inactive”. `CC1(C)[C@H]2C[C@H](C/C=C\CCCC(=O)O)[C@@H](NC(=O)c3csc4ccc(O)cc34)[C@@H]1C2` was tested, and the outcome was “inactive”. For `CC(=O)/C=C/C1C(C)CC(O[C@@H]2O[C@H](CO)[C@@H](O)[C@H](O)[C@H]2O)CC1(C)C` (some centres not stated), the outcome was “inactive”. `COC(=O)c1ccccc1O[C@@H]1O[C@H](CO[C@@H]2OC[C@@H](O)[C@H](O)[C@H]2O)[C@@H](O)[C@H](O)[C@H]1O` was tested, and the outcome was “inactive [at 17.4 µM]”. For `NC(Cc1c[nH]c2ccc(O)cc12)C(=O)O` (configuration not stated), the outcome was “inactive”. For `CCN=C1N[C@@H]2[C@@H](O)[C@H](O)[C@@H](CO)O[C@@H]2S1`, the outcome was “inactive”. For `O=C(NC1CCN(CC(F)(F)F)CC1)c1ccc(-c2cccc(F)c2)nc1`, the outcome was “inactive”. `COc1cc(/C=C/C(=O)O[C@H]2[C@@H]3C=CO[C@@H](O[C@@H]4O[C@H](CO)[C@@H](O)[C@H](O)[C@H]4O)[C@@H]3[C@@]3(CO)O[C@@H]23)ccc1O` was tested, and the outcome was “inactive [at 17.4 µM]”. `C[C@@H]1[C@H](O)[C@@H]2OC(=O)C3=C2[C@H](CCC3)[C@@]12C[C@@H](c1ccoc1)OC2=O` was tested, and the outcome was “inactive”. In the case of `CC1OC(OC2CCC3(C)C(CCC4(C)C3C=CC35OCC6(CCC(C)(C)CC63)CCC45C)C2(C)CO)C(OC2OC(CO)C(O)C(O)C2O)C(O)C1OC1OC(CO)C(O)C(O)C1O` (configuration not stated), the outcome is reported as “inactive [at 9.27 µM]”. `CCC(C)C1NC(=O)C2CCCN2C(=O)C(CC(O)CO)OC(=O)CCNC(=O)C(C)N(C)C(=O)C(C(C)C)N(C)C1=O` (configuration not stated) (cyclo([X13]PI[NMeV][NMeA][βAla]); configuration not given here) was tested, and the outcome was “inactive [at 17.4 µM]”. In the case of `CC(O)C(=O)/C=C/C=C/C(=O)OC1C=C2COC(=O)C2(O)C2(C)CCCC(C)(C)C12` (configuration not stated), the outcome is reported as “inactive [at 17.4 µM]”. In the case of `CC(C)C(O)(CO)CCO[C@@H]1O[C@H](CO[C@H]2OC[C@](O)(CO)[C@H]2O)[C@@H](O)[C@H](O)[C@H]1O` (some centres not stated), the outcome is reported as “inactive [at 17.4 µM]”. In the case of `Nc1ncnc2c1ncn2[C@H]1O[C@@H](C(=O)N2CCN(CC(=O)Nc3cccc4c3CNC4=O)CC2)[C@H](O)[C@@H]1O`, the outcome is reported as “inactive”.
